From PubChem BioAssay (NCI)
This is part of a sample that, as a whole, favours compounds with a hit. Of some 83,000 tested, about 20% had one in any assay.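 48-hour exposure, single concentration, 96-well plates; percent growth endpoint where 0 means no net growth. Active: below 10.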 Values without a mark were called inactive. Calls of active or inactive are those of the source.

Tests used:
Assay in all cases: NCI-60 one-dose screen, 48 h (100 = growth as untreated, 0 = no growth, -100 = all killed)
HCT-15 colon = details: 10 µM unless noted
HT29 colon = details: 10 µM unless noted
SNB-75 CNS = details: 10 µM unless noted
SNB-19 CNS = details: 10 µM unless noted
U251 CNS = details: 10 µM unless noted
PC-3 prostate = details: 10 µM unless noted
SK-MEL-5 melanoma = details: 10 µM unless noted
UACC-62 melanoma = details: 10 µM unless noted
LOX IMVI melanoma = details: 10 µM unless noted
SK-MEL-28 melanoma = details: 10 µM unless noted
SN12C renal = details: 10 µM unless noted
UO-31 renal = details: 10 µM unless noted
TK-10 renal = details: 10 µM unless noted
A498 renal = details: 10 µM unless noted
CCRF-CEM leukemia = details: 10 µM unless noted
MOLT-4 leukemia = details: 10 µM unless noted
SK-MEL-2 melanoma = details: 10 µM unless noted
EKVX NSCLC = details: 10 µM unless noted
ACHN renal = details: 10 µM unless noted
CAKI-1 renal = details: 10 µM

SMILES	growth (HCT-15 colon) [%]	growth (HT29 colon)	growth (SNB-75 CNS)	growth (SNB-19 CNS)	growth (U251 CNS)	growth (PC-3 prostate)	growth (SK-MEL-5 melanoma)	growth (UACC-62 melanoma)	growth (LOX IMVI melanoma)	growth (SK-MEL-28 melanoma) [%]	growth (SN12C renal)	growth (UO-31 renal)	growth (TK-10 renal)	growth (A498 renal)	growth (CCRF-CEM leukemia)	growth (MOLT-4 leukemia)	growth (SK-MEL-2 melanoma)	growth (EKVX NSCLC)	growth (ACHN renal) [%]	growth (CAKI-1 renal) [%]
COc1ccc2c(-c3ccc(F)cc3)c(C#N)c(=NC(C)=O)oc2c1	25.8	95.6%	34%	33.7%	39.5%	30.6%	24.7%	32.1%	41.9%	69.7	56.9%	50.4%	78.1%	18.1%	13.1%	29.6%	–	–	–	–
ClC1c2ccccc2CCc2ccccc21	88.2	74.1%	81.6%	111%	96.6%	83.5%	96.7%	98.5%	93.6%	–	103%	60%	101%	102%	98.7%	107%	87.8%	94%	95.8	–
CCCCn1c(-c2cccc(OC)c2)nc2cc(OC)c(OC)cc2c1=O	103	110%	96.1%	89.7%	96.3%	108%	97.1%	83.6%	89.2%	–	98.1%	80.6%	215%	110%	-22.6% (active)	69.8%	101%	70.8%	97.8	–
COc1ccc2c(c1)nnc1c3cccnc3[nH]c21	12.2	-27.1% (active)	-14.2% (active)	11.5%	-4.49% (active)	29.3%	46.2%	-0.424% (active)	-30.8% (active)	–	-22.2% (active)	-74.1% (active)	11.8%	40.3%	-0.9% (active)	-21.6% (active)	-13.2% (active)	34.2%	–	–
Nc1nc(Cl)cc(NCc2ccc(CNc3cc(Cl)nc(N)n3)cc2)n1	100	110%	78.3%	100%	98.6%	109%	58.4%	98.3%	79.5%	–	106%	84.3%	124%	73.7%	107%	70.7%	74.1%	70.4%	92.7	–
COc1ccccc1C(OC(C)=O)OC(C)=O	103	88.5%	96.4%	113%	97.3%	102%	101%	102%	92.9%	109	111%	89.9%	91.1%	113%	113%	103%	–	99%	–	–
COc1cc(NC(C)CCCN2C(=O)c3ccccc3C2=O)c2nc(C)ccc2c1OC (stereo unspecified)	89.8	98.4%	82.6%	99.7%	94.2%	81.1%	88.5%	74.9%	85.7%	–	92.1%	98.1%	98.8%	97.5%	-56.3% (active)	73.6%	96.8%	96.3%	–	–
CCN(CC)C(=O)C1CCN(C(=O)c2ccccc2)CC1	104	104%	94%	100%	101%	96.9%	101%	97.2%	96.7%	107	101%	89.2%	87.1%	85.7%	80.9%	92.2%	–	101%	–	–
COc1cc(NC(C)CCCN2C(=O)c3ccccc3C2=O)c2ncccc2c1OC (stereo unspecified)	94.1	101%	84.8%	94.1%	107%	71.3%	84.3%	90.1%	79.2%	–	109%	59.4%	93.6%	104%	-26.9% (active)	-67.5% (active)	94.8%	69%	97.9	–
Cc1cn([C@]2(CF)O[C@H](CO)C2C)c(=O)[nH]c1=O (stereo partly specified)	112	112%	116%	118%	103%	117%	89.4%	122%	97.9%	121	125%	109%	–	115%	114%	94%	–	106%	112	–
C=CC(=O)NC(=O)Nc1ccccc1Cl	67.9	70.2%	83.8%	72.5%	81.7%	78.2%	96.6%	93.4%	86.1%	109	83.5%	59.8%	–	109%	37.2%	39.6%	–	94.7%	–	–
Cc1cc(Nc2ccc(Cl)c(Cl)c2)nc(N)n1	97.3	86.9%	72.3%	107%	95.3%	89.6%	83.9%	89.1%	100%	101	106%	86.2%	87.3%	78.8%	98.5%	78.8%	–	54.7%	–	–
Cc1ccc2[nH]c3nc4cccnc4c(C)c3c2c1	88.1	92.6%	77.6%	79%	75.7%	92.7%	95.2%	100%	89.7%	119	88.4%	62.8%	38.7%	92.7%	85.9%	81.9%	–	9.94% (active)	–	–
CCOC(=O)C1=C(N)Oc2cc(OC)ccc2C1c1ccc(F)c(F)c1 (stereo unspecified)	22.3	2.96% (active)	5.44% (active)	28.1%	28.2%	26.8%	12.8%	25.5%	43.8%	63.2	47.1%	44.2%	63.3%	4.52% (active)	20.4%	28.6%	–	40.1%	–	–
COC(=O)c1oc2c(C(C)=O)c(OCCN3CCCCC3)ccc2c1C	110	133%	226%	125%	105%	93.9%	102%	122%	96.5%	–	119%	84.5%	92.1%	131%	50.5%	108%	88.7%	113%	108	–
CCOc1ccc(Cc2nccc3cc(OCC)c(OCC)cc23)cc1OCC	59.8	25.2%	99.6%	62.5%	62.8%	52.9%	47.1%	50.7%	53.8%	91.7	58.9%	37.5%	68.6%	35.5%	58.7%	27.2%	–	42%	–	48
COc1ccc(C[C@H](N)C(=O)N[C@@H]2[C@@H](CO)OC(n3cnc4c(N(C)C)ncnc43)[C@@H]2O)cc1 (stereo partly specified)	71.6	-63.8% (active)	-40.7% (active)	-4.27% (active)	-91.6% (active)	-6.6% (active)	-96.6% (active)	-81.3% (active)	-61.9% (active)	–	-13.3% (active)	16.2%	-75.7% (active)	-65.6% (active)	-3.9% (active)	-22.3% (active)	-74.4% (active)	-47.2% (active)	–	42.8
N#Cc1c2c(c(N)[nH]c1=O)C(=O)NC2(O)c1ccccc1 (stereo unspecified)	106	97%	106%	114%	101%	102%	98.6%	107%	98.5%	114	113%	89.1%	93%	106%	100%	95.4%	–	98.1%	–	–
